Holding throughout (assay): NCI-60 one-dose screen, 48 h (100 = growth as untreated, 0 = no growth, -100 = all killed)
Common to all, as to details: 10 µM unless noted

Experiment [1] has as its system SK-MEL-2 melanoma.
The subject of experiment [2] is SN12C renal.
Experiment [3] concerns UO-31 renal.
Experiment [4] deals with TK-10 renal.
For experiment [5], the system named is ACHN renal.
Experiment [6] relates to CAKI-1 renal.
Experiment [7] concerns A498 renal.
For experiment [8], the system named is CCRF-CEM leukemia.
The subject of experiment [9] is MOLT-4 leukemia.
In experiment [10] the test system is SR leukemia.
The subject of experiment [11] is RPMI-8226 leukemia.
For experiment [12], the system named is OVCAR-8 ovarian.
In experiment [13] the test system is OVCAR-5 ovarian.
In experiment [14] the test system is SK-OV-3 ovarian.
Experiment [15] concerns IGROV1 ovarian.
For experiment [16], the system named is OVCAR-3 ovarian.
In experiment [17] the test system is HS 578T breast.
For experiment [18], the system named is EKVX NSCLC.
Experiment [19] deals with OVCAR-4 ovarian.
In experiment [20] the test system is NCI/ADR-RES ovarian.

The text below walks through data of PubChem BioAssay (NCI).

SMILES strings stand for the structures. The panel holds about 83,000 compounds, 20% with a hit somewhere; the sample as a whole holds those more often.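 Step 1: grow cells in 96-well plates. Step 2: add test compound at a single concentration. Step 3: incubate 48 h. Step 4: record percent growth.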 A number with no mark means an inactive call. Activity calls are given as the source filed them. Rule for the calls: active = growth percent below 10; inactive = the rest.

With `Cc1cc(N2CCN(c3ccnc4cc(Cl)ccc34)CC2)nc(N2CCOCC2)n1`, the growth was 105% in experiment [1]; 86% in [2]; 44.7% in [3]; 89.9% in experiment [4]; 86.1% in experiment [5]; 85.9% in [6]. For the same compound, the growth was 37.2% in experiment [7]; 92.3% in [8]; 66.7% in [9]; 80.8% in experiment [10]; 59% in [11]; 96.2% in experiment [12]. The growth in experiment [13] is 108%; in experiment [14] it was 88.3%; in experiment [15], 97.7%; in experiment [16], 85.9%; in experiment [17] it was 95.7%.

As for `CCN(CC)c1ccc(-c2cc(-c3cc(OC)c(OC)c(OC)c3)nc(N3CCOCC3)c2C#N)cc1`, the growth in experiment [18] is 36.3%; in experiment [2], 36.4%; in experiment [3] it was 5.65% (active); in experiment [4] it was 49.4%; in experiment [5], 19.5%; in experiment [6] it was 1.28% (active). Also, the growth is 34.5% in experiment [7]; 18.8% in experiment [9]; -8.39% (active) in experiment [10]; -33.1% (active) in [11]; -28.4% (active) in [12]; 5.94% (active) in experiment [13]. Besides, the growth is 38.2% in experiment [19]; 51.8% in experiment [14]; 19.5% in [15]; 32.8% in [16]; 55.8% in experiment [17]; 27.6% in [20].

`COc1cc2c(cc1O)CC[C@@H]1[C@@H]2CC[C@]2(C)[C@@H](NCCN(C)C)CC[C@@H]12`: the growth in experiment [1] was -95.7% (active); in experiment [18] it was -82.8% (active); in experiment [3], -84.1% (active); in [5], -92.8% (active); in [6], -95.9% (active); in experiment [7] it was -79.3% (active). Besides, the growth in [8] was -71.8% (active); in experiment [9], -71.8% (active); in [10], -67.2% (active); in [11], -59.9% (active); in experiment [12] it was -79% (active); in experiment [13], -84% (active). Moreover, the growth is -63.3% (active) in experiment [19]; -90% (active) in experiment [14]; -74.8% (active) in experiment [15]; -88.3% (active) in experiment [16]; -56.9% (active) in experiment [17]; -85.9% (active) in [20].

Turning to `O=C(Nc1cccc2[nH]c(C(F)(F)F)nc12)c1ccc(-n2cnnn2)cc1`, the growth was 108% in experiment [2]; 75.9% in experiment [3]; 108% in experiment [4]; 99.5% in [5]; 95.4% in experiment [6]; 83.1% in experiment [7]. Further, the growth in [8] was 28.6%; in experiment [9], 32.4%; in [10], 79.5%; in experiment [11], 48.7%; in experiment [12], 89.4%; in experiment [13], 123%. The growth is 90.5% in experiment [19]; 104% in [14]; 95.5% in experiment [15]; 76.2% in experiment [16]; 108% in [17]; 107% in experiment [20].

For `O=C1C=CC(=O)N1c1ccc2c(c1)Cc1cc(F)ccc1-2`, the growth in [1] was 107%; in [2], 94.6%; in experiment [3] it was 80.6%; in experiment [4] it was 99%; in experiment [5], 92.6%; in experiment [8], 65.2%. Further, the growth in experiment [9] was 43.7%; in experiment [10], 70.6%; in experiment [11], 28.2%; in experiment [12], 99.4%; in experiment [13], 93.5%; in experiment [19] it was 83.3%. The growth is 103% in [14]; 94% in experiment [15]; 115% in experiment [16]; 97.8% in experiment [17]; 105% in experiment [20].

As to `COc1ccc(C(=O)c2sc3nc4c(c(-c5cccnc5)c3c2N)CCCC4)cc1OC`, the growth in experiment [3] was 63.8%; in [4] it was 90%; in experiment [5] it was 77.1%; in experiment [6], 82.8%; in [7], 48.1%; in experiment [8] it was 55.5%. Moreover, the growth in experiment [9] is 41.4%; in experiment [10], 37.8%; in experiment [11], 4.67% (active); in [12] it was 85%; in [13], 86.4%; in [19] it was 74%. For the same compound, the growth in experiment [14] was 104%; in [15] it was 117%; in experiment [16], 89.9%; in experiment [17], 65.8%; in [20], 89.3%.

As for `O=C(N/N=C/c1ccccc1O)c1ccccc1Nc1ccnc(C(F)(F)F)c1`, the growth is 3.03% (active) in experiment [18]; 26.8% in [2]; 7.98% (active) in experiment [3]; 34.3% in [4]; 5.8% (active) in experiment [5]; -15.9% (active) in experiment [6]. Further, the growth in experiment [7] was -5.76% (active); in experiment [9], 5.72% (active); in [10], -13.9% (active); in experiment [11] it was -22% (active); in experiment [12], 14.9%; in [19] it was 22.4%. In addition, the growth is 11.4% in experiment [14]; 1.57% (active) in experiment [15]; 35.7% in [16]; 34.3% in [17]; 7.23% (active) in [20].

Regarding `CCCCCCN(CCCCCC)C(=N)c1ccnc2ccccc12`, the growth is 84.5% in experiment [18]; 71.9% in experiment [2]; 36.5% in experiment [3]; 73.4% in experiment [4]; 53.2% in experiment [5]; 37.2% in experiment [7]. Moreover, the growth is -4.39% (active) in experiment [8]; 48.8% in experiment [9]; 35.4% in experiment [10]; 50.2% in experiment [11]; 71.7% in experiment [12]; 77.4% in experiment [13]. The growth in experiment [19] is 67.6%; in [14], 92.4%; in experiment [15] it was 65.9%; in experiment [16] it was 69.3%; in experiment [20], 65.1%.

Take `O=C(COc1ccc(-c2nc3cc(Cl)c(Cl)cc3[nH]2)cc1)N=Nc1c(O)[nH]c2ccccc12`: the growth was 14.6% in [1]; -27.1% (active) in [2]; 99.7% in experiment [3]; 22.8% in experiment [4]; 25.6% in [5]; 38.5% in experiment [6]. Moreover, the growth was -1.56% (active) in experiment [7]; 16.1% in [8]; 27% in [9]; 9.9% (active) in [10]; 8.82% (active) in [11]; -24.2% (active) in experiment [12]. Besides, the growth in [13] is 53.6%; in experiment [19], -55.1% (active); in [14] it was 4.99% (active); in experiment [15], 33.2%; in [16], -54.9% (active); in experiment [17], -36.3% (active). In addition, in experiment [20], the growth was 85.1%.

For the compound `COc1cc(Nc2cc(C)nc(N3CCN(c4ccnc5cc(Cl)ccc45)CC3)n2)cc(OC)c1`, the growth in experiment [1] was 26%; in experiment [2], 0.314% (active); in experiment [3] it was -9.39% (active); in [4], 17.9%; in [5], 7.48% (active); in [6] it was 10.8%. Besides, the growth in experiment [7] is -12.5% (active); in [8] it was 5.29% (active); in experiment [9] it was 5.97% (active); in experiment [10], -4.09% (active); in experiment [11], -13.5% (active); in [12], 12.7%. The growth in experiment [13] was 24.8%; in experiment [19] it was 34.5%; in [14], 15.4%; in [15], -22.9% (active); in experiment [16] it was 6.15% (active).

As for `CSc1nc(NCc2ccccc2)c(C#N)c(-c2cccc([N+](=O)[O-])c2)n1`, the growth is 102% in experiment [1]; 85.4% in [18]; 78.3% in [3]; 95.6% in experiment [5]; 75.4% in experiment [6]; 66.1% in [7]. For the same compound, the growth in experiment [8] was 99.7%; in experiment [9] it was 103%; in experiment [11], 100%; in experiment [12] it was 95%; in experiment [13] it was 90.7%; in experiment [19], 88.5%. Further, the growth in experiment [14] was 97.1%; in [16] it was 111%; in experiment [17], 92%; in experiment [20], 95.2%.

As for `CC(=O)O[C@H]1[C@@H]2OC(=O)C(CSc3ccccc3)[C@@H]2C[C@H]2O[C@]2(C)CC/C=C(\C)CCC[C@@H]1C` (stereo partly specified), the growth in experiment [1] is 35.6%; in experiment [2] it was 31.6%; in experiment [3], 11.7%; in [4] it was -5.98% (active); in experiment [5] it was 33.5%; in [6], 2.92% (active). In addition, the growth is 116% in [7]; 52.4% in experiment [8]; 22.7% in [9]; 58.2% in [10]; 51.6% in [11]; 28.7% in [12]. Further, the growth was 83.6% in experiment [13]; 34.3% in experiment [19]; 103% in experiment [14]; -9.73% (active) in [16]; 69.6% in experiment [17]; 29.6% in [20].

As for `CCCCn1cnc2c(Sc3c([N+](=O)[O-])ncn3C)nc(N)nc21`, the growth is 112% in experiment [1]; 97.6% in experiment [2]; 69.1% in experiment [3]; 102% in [4]; 99.8% in experiment [5]; 86.9% in experiment [8]. Also, the growth in experiment [9] is 49.5%; in experiment [10], 56.1%; in [11] it was 52.3%; in [12] it was 91.4%; in [13] it was 97.6%; in experiment [19] it was 89.9%. The growth was 101% in experiment [14]; 89.3% in [15]; 103% in experiment [16]; 101% in [17]; 109% in experiment [20].
